Where a name gives a salt, the structure may show the parent alone. Values without a mark were called inactive.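 The calls were made as follows: active = AUC significantly below DMSO controls by Student t-fit with adjusted P under 0.01; inactive = not significantly reduced.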
System: Haemophilus parainfluenzae
Experiment: growth AUC normalised to DMSO control (fraction of control); higher = less growth inhibition, active = hit call of the paper
Details: 20 µM
Method in brief: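 For the AUC endpoint, growth curves were integrated by the trapezoidal rule up to the exponential-to-stationary transition and normalised to DMSO controls on the same plate. The curves came from OD578 readings taken hourly for 24 h, in three biological replicates. Pathogens had been passaged anaerobically twice and inoculated at an OD578 of 0.01 into pre-reduced mGAM plates carrying 20 μM compound and 1% DMSO, sealed with breathable membranes. Medium for Haemophilus parainfluenzae also contained hemin and NAD.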

**Q.** With `OC(CCN1CCCCC1)(c1ccccc1)C1CCCCC1` (stereo not drawn) [Trihexyphenidyl-D,L hydrochloride] as the molecule, how does the “growth AUC normalised to DMSO control” value read?
**A.** 1.01

**Q.** `Cc1cccc(CN2CCN(C(c3ccccc3)c3ccc(Cl)cc3)CC2)c1` (stereo not drawn) [Meclozine dihydrochloride] was tested. Which “growth AUC normalised to DMSO control” value did it give?
**A.** 0.948

**Q.** `CC(C)C(=O)Nc1ccc([N+](=O)[O-])c(C(F)(F)F)c1` [Flutamide] was tested. Which “growth AUC normalised to DMSO control” value did it give?
**A.** 1.09

**Q.** `O=C(O)c1ccccc1C(=O)Nc1ccc(S(=O)(=O)Nc2nccs2)cc1` [Phthalylsulfathiazole] was tested. Which “growth AUC normalised to DMSO control” value did it give?
**A.** 1

**Q.** For `O=C(O)CCC(=O)Nc1ccc(S(=O)(=O)Nc2nccs2)cc1` [Succinylsulfathiazole], which “growth AUC normalised to DMSO control” value is on record?
**A.** 1.01

**Q.** How did the “growth AUC normalised to DMSO control” value turn out when `CCCCOC(=O)c1ccc(O)cc1` [Butylparaben] was run?
**A.** 0.97

**Q.** With `Clc1ccc(CCC(Cn2ccnc2)Sc2c(Cl)cccc2Cl)cc1` (stereo not drawn) [Butoconazole nitrate] as the molecule, how does the “growth AUC normalised to DMSO control” value read?
**A.** 0.97

**Q.** Which “growth AUC normalised to DMSO control” value does the source give for `CO/N=C(\C(=O)N[C@@H]1C(=O)N2C(C(=O)O)=C(C[N+]3(C)CCCC3)CS[C@H]12)c1csc(N)n1` [Cefepime hydrochloride] here?
**A.** 0.0407 (active)

**Q.** For `COc1cc(N)c(Cl)cc1C(=O)NC1CCN(Cc2ccccc2)CC1` [Clebopride maleate], which “growth AUC normalised to DMSO control” value is on record?
**A.** 0.989

**Q.** `CCOC(=O)[C@H](CCc1ccccc1)N[C@@H](C)C(=O)N1Cc2ccccc2C[C@H]1C(=O)O` [Quinapril hydrochloride] was tested. Which “growth AUC normalised to DMSO control” value did it give?
**A.** 0.952

**Q.** How did the “growth AUC normalised to DMSO control” value turn out when `Cc1ccc(Cl)c(Nc2ccccc2C(=O)O)c1Cl` [Meclofenamic acid sodium salt monohydrate] was run?
**A.** 0.94

**Q.** `CN(C)CCN(Cc1ccccc1)c1ccccn1` [Tripelennamine hydrochloride] was tested. Which “growth AUC normalised to DMSO control” value did it give?
**A.** 1.01

**Q.** With `CC(=O)c1ccc2c(c1)N(CCCN(C)C)c1ccccc1S2` [Acetopromazine maleate salt] as the molecule, how does the “growth AUC normalised to DMSO control” value read?
**A.** 0.95

**Q.** With `CC[C@H]1OC(=O)[C@H](C)[C@@H](O[C@H]2C[C@@](C)(OC)[C@@H](O)[C@H](C)O2)[C@H](C)[C@@H](O[C@@H]2O[C@H](C)C[C@H](N(C)C)[C@H]2O)[C@](C)(OC)C[C@@H](C)C(=O)[C@H](C)[C@@H](O)[C@]1(C)O` [Clarithromycin] as the molecule, how does the “growth AUC normalised to DMSO control” value read?
**A.** 0.0384 (active)

**Q.** `COc1nc(C)nc(Cl)c1NC1=NCCN1` [Moxonidine] was tested. Which “growth AUC normalised to DMSO control” value did it give?
**A.** 1.01

**Q.** With `CCN(CC)CCNc1ccc(CO)c2sc3ccccc3c(=O)c12` [Hycanthone] as the molecule, how does the “growth AUC normalised to DMSO control” value read?
**A.** 0.986

**Q.** For `CCCc1cc(C(N)=S)ccn1` [Prothionamide], which “growth AUC normalised to DMSO control” value is on record?
**A.** 1.04

**Q.** For `Nc1ccc(S(=O)(=O)Nc2nccs2)cc1` [Sulfathiazole], which “growth AUC normalised to DMSO control” value is on record?
**A.** 1.03

**Q.** Which “growth AUC normalised to DMSO control” value does the source give for `CN1C(C(=O)Nc2ccccn2)=C(O)c2sccc2S1(=O)=O` [Tenoxicam] here?
**A.** 0.948

**Q.** How did the “growth AUC normalised to DMSO control” value turn out when `CCC(C)n1ncn(-c2ccc(N3CCN(c4ccc(OCC5COC(Cn6cncn6)(c6ccc(Cl)cc6Cl)O5)cc4)CC3)cc2)c1=O` (stereo not drawn) [Itraconazole] was run?
**A.** 1.09

**Q.** For `Fc1ccc(C(c2ccc(F)cc2)N2CCN(C/C=C/c3ccccc3)CC2)cc1` [Flunarizine dihydrochloride], which “growth AUC normalised to DMSO control” value is on record?
**A.** 0.97

**Q.** For `CC[C@H]1OC(=O)[C@H](C)[C@@H](O[C@H]2C[C@@](C)(OC)[C@@H](O)[C@H](C)O2)[C@H](C)[C@@H](O[C@@H]2O[C@H](C)C[C@H](N(C)C)[C@H]2O)[C@](C)(O)C[C@@H](C)[C@@H]2N[C@@H](COCCOC)O[C@H]([C@H]2C)[C@]1(C)O` [Dirithromycin], which “growth AUC normalised to DMSO control” value is on record?
**A.** 0.0968 (active)

**Q.** With `Nc1nc2ccc(OC(F)(F)F)cc2s1` [Riluzole hydrochloride] as the molecule, how does the “growth AUC normalised to DMSO control” value read?
**A.** 1.01

**Q.** With `Clc1cc(Cl)c(OCC#CI)cc1Cl` [Haloprogin] as the molecule, how does the “growth AUC normalised to DMSO control” value read?
**A.** 0.992

**Q.** With `COc1ccc2cc([C@@H](C)C(=O)O)ccc2c1` [(R) Naproxen sodium salt] as the molecule, how does the “growth AUC normalised to DMSO control” value read?
**A.** 1.1

**Q.** For `Cc1nnc(NS(=O)(=O)c2ccc(N)cc2)s1` [Sulfamethizole], which “growth AUC normalised to DMSO control” value is on record?
**A.** 0.903

**Q.** With `C#C[C@]1(O)CC[C@H]2[C@@H]3CCC4=CCCC[C@@H]4[C@H]3CC[C@@]21C` [Lynestrenol] as the molecule, how does the “growth AUC normalised to DMSO control” value read?
**A.** 0.931

**Q.** How did the “growth AUC normalised to DMSO control” value turn out when `Cc1nccn1CC1CCc2c(c3ccccc3n2C)C1=O` (stereo not drawn) [Ondansetron hydrochloride] was run?
**A.** 1.07
